Among the data in publication PMC11006913 are binding signal values, retold here.

The target of this test is PITX2 (Homo sapiens, UniProt Q99697 72-157). The experiment in a line: PBM; 200 nM protein, PBS. The note with it: dsDNA, one strand shown.
In the case of AGGCGTCC, the binding signal was 7.84 upbm affinity estimate (log intensity, higher = more binding, comparable within an allelic series).

For GAGATCAC, the binding signal is 9.79 upbm affinity estimate (log intensity, higher = more binding, comparable within an allelic series). For CAGTACTG the value was 7.98 upbm affinity estimate (log intensity, higher = more binding, comparable within an allelic series); for ACTGGTGC, 7.7 upbm affinity estimate (log intensity, higher = more binding, comparable within an allelic series). To ATTAGGCC belongs 10 upbm affinity estimate (log intensity, higher = more binding, comparable within an allelic series). For CCGAGCAG the value was 8.01 upbm affinity estimate (log intensity, higher = more binding, comparable within an allelic series); for GAGAGGCC, 7.88 upbm affinity estimate (log intensity, higher = more binding, comparable within an allelic series); for CGGTGATA, 9.92 upbm affinity estimate (log intensity, higher = more binding, comparable within an allelic series). With ACGTGTCC, the binding signal is 8.04 upbm affinity estimate (log intensity, higher = more binding, comparable within an allelic series). To ACGATGCC belongs 7.9 upbm affinity estimate (log intensity, higher = more binding, comparable within an allelic series). To GGATTTAC belongs 12.3 upbm affinity estimate (log intensity, higher = more binding, comparable within an allelic series); to GGCTTAAA, 12.3 upbm affinity estimate (log intensity, higher = more binding, comparable within an allelic series). For ACATACGT the value was 8.05 upbm affinity estimate (log intensity, higher = more binding, comparable within an allelic series); for GCTTAGAA, 10.2 upbm affinity estimate (log intensity, higher = more binding, comparable within an allelic series). For the sequence GGCATTAC, the binding signal was 10.5 upbm affinity estimate (log intensity, higher = more binding, comparable within an allelic series).

Consider GACAACGC, for which the binding signal was 7.92 upbm affinity estimate (log intensity, higher = more binding, comparable within an allelic series). For GCTCCACC the value was 7.66 upbm affinity estimate (log intensity, higher = more binding, comparable within an allelic series); for CATGTTCG, 8.09 upbm affinity estimate (log intensity, higher = more binding, comparable within an allelic series). For AAGATAAT the value was 10.6 upbm affinity estimate (log intensity, higher = more binding, comparable within an allelic series).

For the sequence ACTGTCAG, the binding signal is 7.86 upbm affinity estimate (log intensity, higher = more binding, comparable within an allelic series).

TAGATTAA: the binding signal is 12.4 upbm affinity estimate (log intensity, higher = more binding, comparable within an allelic series). For ACCATCGT the value was 7.89 upbm affinity estimate (log intensity, higher = more binding, comparable within an allelic series); for ACTAAGCC, 12.4 upbm affinity estimate (log intensity, higher = more binding, comparable within an allelic series); for CCTGCTTA, 10.3 upbm affinity estimate (log intensity, higher = more binding, comparable within an allelic series). For ATTCAAAT the value was 9.75 upbm affinity estimate (log intensity, higher = more binding, comparable within an allelic series); for CATTATTC, 9.49 upbm affinity estimate (log intensity, higher = more binding, comparable within an allelic series). For CAAAATAC, the binding signal is 9.13 upbm affinity estimate (log intensity, higher = more binding, comparable within an allelic series).

As to AGTGCCTC, the binding signal is 7.74 upbm affinity estimate (log intensity, higher = more binding, comparable within an allelic series).

Regarding CCTACGTC, the binding signal is 7.98 upbm affinity estimate (log intensity, higher = more binding, comparable within an allelic series). For AAGCTTAG the value was 11.4 upbm affinity estimate (log intensity, higher = more binding, comparable within an allelic series).

ATTATCAC: the binding signal is 10.2 upbm affinity estimate (log intensity, higher = more binding, comparable within an allelic series). To GCAGTCGC belongs 7.82 upbm affinity estimate (log intensity, higher = more binding, comparable within an allelic series); to CCTCAACG, 7.97 upbm affinity estimate (log intensity, higher = more binding, comparable within an allelic series). As for GAGATATC, the binding signal is 8.8 upbm affinity estimate (log intensity, higher = more binding, comparable within an allelic series).

ACAGATCT: the binding signal was 9.05 upbm affinity estimate (log intensity, higher = more binding, comparable within an allelic series).

As to AACGAGGC, the binding signal is 7.79 upbm affinity estimate (log intensity, higher = more binding, comparable within an allelic series). For ACTCTCGG the value was 8.08 upbm affinity estimate (log intensity, higher = more binding, comparable within an allelic series).

With AATTCCAC, the binding signal was 9.99 upbm affinity estimate (log intensity, higher = more binding, comparable within an allelic series). For TATGATCA the value was 9.32 upbm affinity estimate (log intensity, higher = more binding, comparable within an allelic series). For CGCCAGCA the value was 8 upbm affinity estimate (log intensity, higher = more binding, comparable within an allelic series).
